The source of these data is PubChem BioAssay (Tox21).

“And” between values parts separate entries of the source, which are not always exact repeats. Equal values may be shown once. Inconclusive results are not listed. A structure can be active in one record and inactive in another. The source made the active and inactive calls. Unless noted, calls follow the shape of the full dose curve.

Assay [1] in a line: qHTS assay to identify small molecule agonists of the sonic hedgehog signaling (Shh) pathway (AID 1259368).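 Also: NIH/3T3-derived 3T3Gli1-Luc cells carrying a stable Gli1-driven firefly luciferase reporter; series mostly up to about 92 µM; nearly all actives have a fitted effect of over 15% in size.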 In a few lines:
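Steps: seed 3T3 Gli1-Luc cells, incubate 4 hr at 37 C, pin-transfer compounds in DMSO alongside a positive control, incubate 24 hr, add luciferase detection reagent, wait 30 min at room temperature, read luminescence.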

Assay [2] can be described thus: qHTS assay to identify small molecule antagonists of the sonic hedgehog signaling (Shh) pathway (AID 1259369). Also: nearly all actives have a fitted effect of over 45% in size. Also: potency is read from the fitted curve at half-maximal effect. Put shortly:
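Inhibition of Shh signalling is measured as reduced Gli1-response-element firefly luciferase output in an NIH/3T3-derived stable reporter clone stimulated with conditioned medium for 24hr.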

Assay [3] in a line: qHTS assay to identify small molecule agonists of the androgen receptor (AR) signaling pathway in the presence of an antagonist - cell viability counter screen (AID 1259379; active = well fitted curve in the direction sought with a large enough effect in the repeat runs; an effect the other way counts as inactive or inconclusive; also: nearly all actives have a fitted effect of over 25% in size; also: potency is read from the fitted curve at half-maximal effect;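 as to activity change, negative = cytotoxicity: MDA-kb2 human breast cancer cells carrying an MMTV luciferase reporter; series mostly up to about 92 µM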). In a few lines:
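Fluorescence from CellTiter-Fluor, added after 15 hr and read 1 hr later, gave cell viability. Cells were MDA-kb2 exposed to compounds (15 concentrations) in the presence of 3.0uM nilutamide at 37C, 0% CO2.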
(In qHTS, concentration-response curves come from the screen itself.)

Assay [4] can be described thus: qHTS assay to identify small molecule agonists of the estrogen receptor beta (ER-beta) signaling pathway - cell viability counter screen (AID 1259380; active = well fitted curve in the direction sought with a large enough effect in the repeat runs; an effect the other way counts as inactive or inconclusive; also: nearly all actives have a fitted effect of over 30% in size; also: potency is read from the fitted curve at half-maximal effect). In a few lines: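 Same-well viability counter screen. Cells: ER-beta-UAS-bla HEK293T, plated 6 hr before compound, in 2% charcoal-stripped FBS. Compound exposure 16 hr, 37C; viability by CellTiter-Glo luminescence after 30 min at room temperature.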

In assay [5] the target is Androgen receptor (Homo sapiens) (UniProt P10275). Nature of the assay: qHTS assay to identify small molecule agonists of the androgen receptor (AR) signaling pathway in the presence of an antagonist (AID 1259381). Also: nearly all actives have a fitted effect of over 15% in size. In a few lines: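 Cells are MDA-kb2 (human breast carcinoma, MMTV-luc, AR/GR responsive). Nilutamide is present at 3.0uM final throughout; compounds are added at 15 concentrations and incubated 16hr at 37C before ONE-Glo luminescence detection.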

The target of assay [6] is Estrogen receptor (Homo sapiens) (UniProt P03372). Nature of the assay: qHTS assay to identify small molecule agonists of the estrogen receptor alpha (ER-alpha) signaling pathway in the presence of an antagonist (AID 1259383). Also: nearly all actives have a fitted effect of over 15% in size. Also: potency is read from the fitted curve at half-maximal effect. As to activation: top concentration of the series differs between compounds. Put shortly: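 Cells are hormone-deprived for 5 days (charcoal-stripped FBS, no phenol red), plated for 24hr, spiked with 10.0nM ICI-182,780, then dosed at 15 concentrations. After 22hr at 37C, ONE-Glo luminescence reports ERE-luciferase activity.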

For assay [7], the target named is Estrogen receptor beta (Homo sapiens) (UniProt Q92731). Put plainly: qHTS assay to identify small molecule antagonists of the estrogen receptor beta (ER-beta) signaling pathway (AID 1259378; active = well fitted inhibition curve with a large enough effect in the signal ratio in the repeat runs, not every such curve was filed as active; the % refers to the signal ratio). In a few lines: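 ER-beta-UAS-bla HEK293T (GripTite) cells in 2% charcoal-stripped FBS medium were preincubated 6 hr at 37C, dosed with compound, then stimulated with 1 nM E2 (final) for 16 hr; beta-lactamase reporter read by B/G FRET fluorescence after 2 hr substrate loading.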

The nature of assay [8]: qHTS assay to identify small molecule antagonists of the estrogen receptor beta (ER-beta) signaling pathway - cell viability counter screen (AID 1259382; active = well fitted curve in the direction sought with a large enough effect in the repeat runs; an effect the other way counts as inactive or inconclusive; also: nearly all actives have a fitted effect of over 55% in size; also: potency is read from the fitted curve at half-maximal effect; as to activity change, negative = cytotoxicity: series mostly up to about 92 µM). In a few lines:
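Following a 6 hr plating period, HEK293T cells carrying a UAS-driven beta-lactamase reporter under ER-beta control received compounds and 1nM E2 (final). After 16 hr at 37C and 2 hr substrate loading, CellTiter-Glo luminescence indicated viability.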

A short description of assay [9]: qHTS assay to identify small molecule agonists or antagonists of the thyroid stimulating hormone receptor (TSHR) signaling pathway - wild type cell line counter screen (AID 1259384). Put shortly:
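Wild-type HEK293 cells were plated 18 h at 37 C/5% CO2, pin-dosed with compound plus Ro20-1724 medium, held 30 min at room temperature, then given cAMP-d2 and anti-cAMP-cryptate; fluorescence was read after 1 h. Fifteen concentrations, triplicate.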

The target in assay [10] is Estrogen receptor beta (Homo sapiens) (UniProt Q92731). Nature of the assay: qHTS assay to identify small molecule agonists of the estrogen receptor beta (ER-beta) signaling pathway (AID 1259377; active = well fitted activation curve with a large enough effect in the signal ratio in the repeat runs, not every such curve was filed as active; the % refers to the signal ratio). Put shortly:
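Measured by fluorescence intensity from a B/G FRET beta-lactamase substrate (2 h, room temperature) in ER-beta-UAS-bla HEK293T cells treated with DMSO-dissolved compounds for 16 hr at 37C and 5% CO2.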
% is scaled to controls: 0 for no effect and ±100 for the full control effect.

Estrogen receptor (Homo sapiens), sequence (P03372 whole entry, looked up): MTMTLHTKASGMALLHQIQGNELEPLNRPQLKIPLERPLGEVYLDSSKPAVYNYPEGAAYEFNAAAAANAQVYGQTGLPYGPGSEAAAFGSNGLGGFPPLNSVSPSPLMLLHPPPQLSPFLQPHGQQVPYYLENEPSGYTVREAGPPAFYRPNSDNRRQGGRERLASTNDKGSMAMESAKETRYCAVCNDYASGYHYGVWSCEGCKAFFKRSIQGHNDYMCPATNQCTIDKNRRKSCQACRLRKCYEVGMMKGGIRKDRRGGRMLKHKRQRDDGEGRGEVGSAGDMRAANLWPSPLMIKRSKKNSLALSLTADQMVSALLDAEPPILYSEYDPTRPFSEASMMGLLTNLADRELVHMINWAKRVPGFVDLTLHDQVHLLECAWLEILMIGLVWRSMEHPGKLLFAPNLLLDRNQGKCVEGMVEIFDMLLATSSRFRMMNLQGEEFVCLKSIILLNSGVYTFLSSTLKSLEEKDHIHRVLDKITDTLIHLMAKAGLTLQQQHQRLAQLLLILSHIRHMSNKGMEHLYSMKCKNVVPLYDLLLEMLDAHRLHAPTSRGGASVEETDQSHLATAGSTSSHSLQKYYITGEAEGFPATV
Estrogen receptor beta (Homo sapiens), sequence (Q92731 whole entry, looked up): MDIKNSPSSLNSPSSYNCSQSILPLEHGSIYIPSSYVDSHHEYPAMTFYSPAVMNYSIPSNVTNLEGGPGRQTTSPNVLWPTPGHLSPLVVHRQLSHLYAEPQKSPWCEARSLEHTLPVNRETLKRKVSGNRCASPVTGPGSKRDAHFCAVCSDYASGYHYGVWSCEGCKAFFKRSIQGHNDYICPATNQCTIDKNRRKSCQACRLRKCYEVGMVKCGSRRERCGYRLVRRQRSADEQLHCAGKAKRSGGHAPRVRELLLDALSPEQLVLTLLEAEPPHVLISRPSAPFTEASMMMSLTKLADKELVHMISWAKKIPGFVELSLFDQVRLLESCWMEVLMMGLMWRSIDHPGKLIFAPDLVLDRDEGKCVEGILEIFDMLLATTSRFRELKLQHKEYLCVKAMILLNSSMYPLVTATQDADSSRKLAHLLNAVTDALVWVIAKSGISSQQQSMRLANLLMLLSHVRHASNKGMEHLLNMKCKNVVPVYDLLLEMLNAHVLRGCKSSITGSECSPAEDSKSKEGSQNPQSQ
Androgen receptor (Homo sapiens), sequence (P10275 whole entry, looked up): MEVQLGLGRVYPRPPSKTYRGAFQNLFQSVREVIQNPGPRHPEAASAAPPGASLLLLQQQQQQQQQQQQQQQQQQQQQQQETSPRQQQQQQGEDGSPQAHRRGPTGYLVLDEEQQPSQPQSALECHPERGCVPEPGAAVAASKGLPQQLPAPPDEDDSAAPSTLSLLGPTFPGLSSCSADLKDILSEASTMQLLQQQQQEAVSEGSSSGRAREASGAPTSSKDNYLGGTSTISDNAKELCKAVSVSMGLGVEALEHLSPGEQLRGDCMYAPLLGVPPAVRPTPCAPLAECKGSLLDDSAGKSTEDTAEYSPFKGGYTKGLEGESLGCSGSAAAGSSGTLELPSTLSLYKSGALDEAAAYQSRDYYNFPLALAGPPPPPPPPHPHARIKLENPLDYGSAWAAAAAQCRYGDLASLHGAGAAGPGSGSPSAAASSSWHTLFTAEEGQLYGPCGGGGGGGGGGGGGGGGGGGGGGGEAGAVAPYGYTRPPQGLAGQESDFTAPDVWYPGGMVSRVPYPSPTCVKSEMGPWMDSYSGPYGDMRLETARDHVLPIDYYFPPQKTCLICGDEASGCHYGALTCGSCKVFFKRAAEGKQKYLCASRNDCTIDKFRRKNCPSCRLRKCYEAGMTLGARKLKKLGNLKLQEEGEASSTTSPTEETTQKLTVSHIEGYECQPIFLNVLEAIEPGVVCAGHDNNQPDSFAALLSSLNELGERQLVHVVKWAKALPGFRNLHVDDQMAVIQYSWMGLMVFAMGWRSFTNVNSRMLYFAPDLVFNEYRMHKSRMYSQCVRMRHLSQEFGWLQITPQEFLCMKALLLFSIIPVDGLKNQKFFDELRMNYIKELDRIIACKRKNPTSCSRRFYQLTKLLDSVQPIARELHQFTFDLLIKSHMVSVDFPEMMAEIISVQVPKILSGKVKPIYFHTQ

Regarding `O=c1[nH]c2ccccc2n1C1CCNCC1`, the result in [1] was inactive. The Potency entry in assay [2], in assay [3], in assay [4], in assay [5] and in [6] was “inactive” throughout.

For the molecule `NC(=O)CS(=O)C(c1ccccc1)c1ccccc1` (centres undefined), the call in assay [1] and in assay [7] was inactive. In addition, the Potency result in assay [2], in assay [3], in [8] and in assay [6] was “inactive” each time.

On to `O=C(Cl)C(Cl)(Cl)Cl`, for which the molecule was called inactive in [1], in assay [7] and in assay [9]. For the same molecule, the Potency result in assay [2], in assay [3], in [4] and in [6] was “inactive” each time.

Regarding `CCCOC(=O)Cc1ccc(OCC(=O)N(CC)CC)c(OC)c1`, the call in assay [1], in [7] and in assay [9] was inactive. Further, the Potency entry in [2], in assay [3] and in assay [4] was “inactive” each time.

For `CCCOc1nn(C(=O)NS(=O)(=O)c2ccccc2C(=O)OC)c(=O)n1C`, the molecule was classed as inactive in assay [1] and in [9]. The Potency result in [2], in assay [3], in assay [4] and in assay [5] was “inactive” each time.

As to `CCOP(=S)(OCC)SCCl`, the call in [1] and in assay [9] was inactive. The Potency result in assay [2], in assay [3], in assay [4], in assay [5], in assay [8] and in [6] was “inactive” in each case.

Turning to `CC(=O)CN(CC(C)=O)N=O`, the molecule was classed as inactive in assay [1], in assay [7] and in assay [9]. In addition, the Potency result in [2], in assay [3], in assay [4], in assay [8] and in [6] was “inactive” in each case.

In the case of `CN=CNc1ccc(C)cc1C`, the call in assay [1], in assay [7] and in assay [9] was inactive. For the same molecule, the Potency result in assay [2], in assay [3], in assay [4], in assay [8] and in [6] was “inactive” in each case.

Regarding `CC(C)[C@]12CC(=O)[C@H](C)[C@H]1C2`, the result in [1], in [7] and in assay [9] was inactive. Besides, the Potency result in assay [2], in assay [3] and in assay [4] was “inactive” in each case.

As for `CCC1(c2ccccc2)C(=O)N(COC)C(=O)N(COC)C1=O`, in assay [1], the call was inactive. The Potency entry in assay [2], in [3], in assay [4], in assay [5] and in [8] was “inactive” throughout.

`BrCc1ccc(Br)cc1`: the molecule was classed as inactive in [1] and in [9]. Further, the Potency result in [2], in [3], in assay [4], in [5] and in assay [6] was “inactive” in each case.

Take `O=c1[nH]oc2c1CCNC2`: the molecule was classed as inactive in assay [1], in assay [7] and in assay [9]. In addition, the Potency entry in assay [2], in assay [3], in assay [8] and in assay [6] was “inactive” in each case.

Take `C=C(C)[C@H]1CN[C@H](C(=O)O)[C@H]1CC(=O)O`: the molecule was classed as inactive in [1], in assay [7] and in assay [9]. Moreover, the Potency entry in [2], in assay [4], in assay [8] and in assay [6] was “inactive” each time.

On to `Cc1ccc2cc(C)ccc2c1`, for which the molecule was called inactive in [1] and in assay [7]. Also, the Potency result in assay [2], in [3], in [4] and in assay [8] was “inactive” throughout.

`O=C1C2CC=CCC2C(=O)N1SC(Cl)(Cl)Cl` (centres undefined): the result in [1], in assay [7] and in assay [9] was inactive. Moreover, the Potency entry in assay [2] was “inactive and 2.69 µM (active)”; in assay [3], 30.1 µM (active); in [4], “inactive and 30.1 µM (active)”; in assay [8], “inactive and 30.1 µM (active)”; in assay [6], 2.42 µM (active) and inactive.

With `ClC(Cl)(Cl)Cl`, the call in assay [1], in [7] and in assay [9] was inactive. Besides, the Potency entry in assay [2], in assay [3], in assay [4], in assay [8] and in assay [6] was “inactive” in each case.

Turning to `N=C(N)[Se]`, the molecule was classed as inactive in assay [1], in [7] and in [9]. For the same molecule, the Potency result in assay [2], in [3], in assay [8] and in [6] was “inactive” throughout.

Regarding `CCC(C)C(C)(COC(N)=O)COC(N)=O` (centres undefined), the molecule was classed as inactive in assay [1], in assay [7] and in assay [9]. In addition, the Potency result in assay [2], in assay [3], in [4], in assay [8] and in [6] was “inactive” in each case.

`CC(C)(O)C(Cl)(Cl)Cl`: the call in assay [1], in [7] and in assay [9] was inactive. Also, the Potency result in assay [2], in assay [3], in assay [4], in assay [8] and in assay [6] was “inactive” throughout.

Take `CNC(=O)Oc1cc(C)c(N(C)C)c(C)c1`: the molecule was called inactive in assay [1], in assay [7] and in [9]. In addition, the Potency result in assay [4] and in assay [8] was “inactive” each time.

Turning to `CCC1(c2cccc(O)c2)CCCCN(C)C1` (centres undefined), the call in [1] and in assay [9] was inactive. The Potency result in assay [4] and in assay [8] was “inactive” in each case.

Turning to `COC(=O)c1ccc(CBr)cc1`, the molecule was classed as inactive in assay [1], in [7] and in [9]. Further, the Potency entry in [10], in assay [3], in [4], in assay [5] and in assay [8] was “inactive” throughout. Moreover, the Potency in assay [6] is 12.3 µM (active).

On to `C[C@]12C=CC(=O)C=C1CC[C@@H]1[C@@H]2CC[C@@]2(C)[C@H]1CC[C@]2(C)O`, for which the outcome in assay [1] and in assay [9] was inactive. The Potency result in assay [8] is “inactive”. Moreover, in [6], the Potency was 2.98 µM (active).

Take `CNC(=O)NC(O)C(Cl)(Cl)Cl` (centres undefined): the result in [1], in assay [7] and in [9] was inactive. The Potency result in assay [10], in [4], in [5], in assay [8] and in [6] was “inactive” throughout.

In the case of `[O-][Br+2]([O-])O`, the call in assay [1] was inactive. Besides, the Potency entry in [4], in [5], in [8] and in assay [6] was “inactive” throughout.

For `CCOC(=O)COc1ccc(Cl)cc1Cl`, in assay [1], the molecule was classed as inactive. Besides, the Potency result in assay [2], in [4] and in [8] was “inactive” throughout.

On to `CC(=O)OCC1=C(C(=O)O)N2C(=O)[C@@H](N)[C@H]2SC1`, for which the activity change, negative = inhibition in [2] was 1.15% [at 19 µM] (inactive). Besides, in assay [10], the activation was -0.931% [at 19 µM] (inactive). In assay [7], the activity, negative = inhibition was 21.8% [at 19 µM] (inactive). Further, the results for the activity change, negative = cytotoxicity in assay [3], in assay [4] and in assay [8] were 4.78% [at 19 µM] (inactive), 0.632% [at 19 µM] (inactive) and -2.02% [at 19 µM] (inactive), respectively. For the same molecule, in assay [9], the cAMP activity change is 4.85% [at 18.9 µM] (inactive).

For `ClCCCCl`, the Potency entry in assay [2], in assay [10], in assay [3], in assay [4] and in [8] was “inactive” each time. Moreover, the outcome in assay [7] and in assay [9] was inactive.

Turning to `CCC(=O)OC1(c2ccccc2)CCN(C)CC1`, the molecule was classed as inactive in assay [1]. Also, the Potency entry in [3], in assay [4] and in [8] was “inactive” throughout.

Turning to `CCc1ccc(C2CCNCC2)cc1`, the molecule was called inactive in [1], in [7] and in assay [9]. The Potency result in assay [10], in [3], in assay [4], in [5], in [8] and in assay [6] was “inactive” each time.

As for `Cn1c(N)nc2c3cccnc3ccc21`, the call in assay [1] and in assay [7] was inactive. Moreover, the Potency result in assay [10], in assay [3], in [4] and in assay [6] was “inactive” throughout.

For `O=C(NC(=O)c1c(F)cccc1F)Nc1cc(Cl)c(F)c(Cl)c1F`, the molecule was called inactive in [1] and in [9]. Besides, the Potency result in assay [3], in [4], in assay [8] and in assay [6] was “inactive” each time.

For the molecule `O=C(O)c1c(Cl)ccc2cc(Cl)cnc12`, the Potency result in assay [2], in assay [10], in assay [3], in [4], in assay [8] and in [6] was “inactive” each time. The molecule was called inactive in assay [7] and in assay [9].

For the molecule `CC[C@H](O)C(C[C@H](C)N(C)C)(c1ccccc1)c1ccccc1`, the outcome in assay [1], in [7] and in assay [9] was inactive. The Potency entry in assay [10] and in assay [6] was “inactive” in each case.
